Where “and” joins values, the source holds several entries; their conditions need not be identical. Equal entries are not always repeated. In all, about 300,000 compounds went through this assay and about 310 (0.1%) were called active. Cut-off read from the data, not from the text of the source: active = fluorescence inhibition mostly above about 23% (no sharp cut-off); inactive = mostly below about 17%. Shown is part of a subset that was picked to be rich in actives.

41 compounds from PubChem BioAssay AID1159583 (ICCB-Longwood Screening Facility, Harvard Medical School, 2016) can be followed below.

The nature of this assay: hypoxia reporter signal reduction in M. tuberculosis – fluorescence, absorbance growth readout, primary screen (AID 1159583). The note with it: M. tuberculosis hypoxia-regulated fluorescent reporter, stronger effect = higher value, concentration not given here; growth inhibition: measured here: M. tuberculosis growth (absorbance).
For the compound `COc1ccc(C(N)=NOC(=O)c2cccc([N+](=O)[O-])c2)cc1`, the fluorescence inhibition was 2.69% (inactive) and the growth inhibition was found to be 7.49%.
Turning to `CSc1nsc(NN=Cc2ccccc2)c1C#N`, the fluorescence inhibition is 1.35% (inactive) and the growth inhibition is 9.85%.
For `Cc1cc(C(=O)NN=Cc2cn[nH]c2-c2ccccc2)cs1`, in that order: -3.45% (inactive) and -1.59%.
On to `O=C1CSC(=S)N1N=Cc1ccc(C(F)(F)F)cc1`, for which the fluorescence inhibition was 17.6% (inactive) and the growth inhibition was 14.7%.
Take `COc1ccc(C=NN=C(N)c2nonc2N)cc1`: the fluorescence inhibition was 10.3% (inactive) and the growth inhibition turned out to be 6.79%.
For `O=C(Cc1n[nH]c(=O)[nH]c1=O)NN=CCCc1ccccc1`, in that order: 11.1% (inactive) and 4.96%.
For `O=C1NC(Cc2ccccc2)C(=O)N2C1C[C@]1(Br)c3ccccc3N(S(=O)(=O)c3ccccc3)C21` (some centres not stated), the fluorescence inhibition is 4.31% (inactive) and 12.8% (inactive); the growth inhibition was 6.26% and 10.9%.
Consider `COc1cccc(C=NNc2ncnc3c2ncn3Cc2ccccc2)c1O`, for which the fluorescence inhibition is 7.12% (inactive) and the growth inhibition was determined as 2.3%.
For the compound `CC(C)(O)C1C2OC(=O)C1[C@]1(O)CC3O[C@]34C(=O)OC2[C@]14C` (some centres not stated) (tested in a mixture with another compound), the fluorescence inhibition is -0.0447% (inactive) and the growth inhibition worked out at 5.86%.
For `CC(=NNC(=O)c1cc2ccccc2cc1O)c1ccc2c(c1)OCO2` the same measures were -11.6% (inactive) and 0.0347%.
For `Cc1cccc(C(=O)NN=C2SCC(=O)N2Cc2ccccc2)c1`, in that order: -0.985% (inactive) and -2.16%.
Take `CC(=NNC(=O)c1cc(-c2cccc([N+](=O)[O-])c2)n[nH]1)c1ccc(F)cc1`: the fluorescence inhibition is 14.8% (inactive) and the growth inhibition amounted to -5.45%.
Consider `Cc1ccc(C=NNC(=O)Nc2ccccc2)o1`, for which the fluorescence inhibition was 14.8% (inactive) and the growth inhibition is 5.33%.
For `O=C(O)c1cccc2c1-c1ccccc1C2=NNc1ccccc1` the same measures were 1.02% (inactive) and -10.1%.
As to `C=C1CC(C(=O)NN=Cc2ccc(O)cc2)C1`, the fluorescence inhibition is 2.24% (inactive) and the growth inhibition was 7.43%.
Turning to `O=C(CCCCCCCCC(=O)NN=Cc1ccco1)NN=Cc1ccco1`, the fluorescence inhibition is -1.23% (inactive) and the growth inhibition was determined as 5.53%.
For `COc1ccccc1C=NNC(=O)CCn1cnc2ccccc21` the same measures were 4.69% (inactive) and -0.174%.
Regarding `Oc1cccc(C=NNc2ncnc3c2ncn3Cc2ccccc2)c1`, the fluorescence inhibition was 12.7% (inactive) and the growth inhibition turned out to be 4.03%.
With `O=C1CCCC1=c1sc(=Cc2cccnc2)c(=O)n1-c1ccccc1`, the fluorescence inhibition is 9.8% (inactive) and the growth inhibition came out at 5.53%.
Consider `COC(=O)c1ccc2[nH]c(C(C)O)c(C(C)O)c2c1` (configuration not stated), for which the fluorescence inhibition was -12.5% (inactive) and the growth inhibition is 0.422%.
For `Oc1ccc(C=NNC(=S)Nc2cccnc2)c(O)c1O`, in that order: 19% (inactive) and 3.53%.
For `CSc1ccc(C=NNC(=O)CNc2ccc3ccccc3c2)cc1` the same measures were 3.37% (inactive) and -2.84%.
Turning to `Cc1ccc(-c2c(C(=O)NN=Cc3ccc(C)o3)nnn2-c2nonc2N)cc1`, the fluorescence inhibition was 3.86% (inactive) and the growth inhibition stood at 8.97%.
Regarding `CCN(CC)CCOc1ccc2c(c1)C(=NNC(=O)c1ccccn1)c1cc(OCCN(CC)CC)ccc1-2`, the fluorescence inhibition was 46.2% (active) and the growth inhibition turned out to be 20.2%.
For `C[C@@]12C(=O)N(Cc3ccco3)CC(=O)N1C1c3cc(Cl)ccc3OCC1C2c1ccccc1` (some centres not stated), in that order: -6.06% (inactive) and 1.32%.
With `CCOc1ccc(-c2nnc3ccc(SC)nn23)cc1`, the fluorescence inhibition was 4.55% (inactive) and the growth inhibition was 1.4%.
`CCOc1cc(C=NNC(=O)CSc2nnc(C)s2)ccc1OCc1ccccc1Cl`: the fluorescence inhibition was -1.48% (inactive) and the growth inhibition is -4.08%.
In the case of `COc1ccc(Cl)cc1C(=O)NN=Cc1ccc(N2CCOCC2)cc1`, the fluorescence inhibition was -1.94% (inactive) and the growth inhibition was determined as 6.35%.
Consider `Cc1ccc(S(=O)(=O)NN=Cc2ccc(OC3CSC3)cc2)cc1`, for which the fluorescence inhibition is -5.05% (inactive) and the growth inhibition worked out at 2.12%.
Take `O=[N+]([O-])c1ccc(Cl)cc1NN=Cc1ccncc1`: the fluorescence inhibition is 6.88% (inactive) and the growth inhibition came out at -1.48%.
With `CCOc1ccc(-c2cc(C)[n+](CCN(CC)CC)c(-c3ccc(OCC)cc3)c2)cc1`, the fluorescence inhibition is 53.9% (active) and the growth inhibition was 33.9%.
Take `COc1ccccc1C=NNC(=O)c1ccc2c(c1)OCO2`: the fluorescence inhibition is 14.7% (inactive) and the growth inhibition was 5.14%.
Turning to `CCOC(=O)C1C2COc3ccc(OC)cc3C2N2C(=O)c3cc(OC)ccc3NC(=O)[C@@]12C` (some centres not stated), the fluorescence inhibition is -0.571% (inactive) and the growth inhibition amounted to -0.925%.
For `CC(NCCN1CCOCC1)=C(C#N)C(N)=O`, in that order: 7.39% (inactive) and 4.01%.
In the case of `[O-]C1=N[N+](=Cc2ccc(Cl)cc2)CC1`, the fluorescence inhibition is 9.03% (inactive) and the growth inhibition is 2.77%.
Consider `O=C(CCCC(=O)NN=Cc1ccccc1C(=O)O)NN=Cc1ccccc1C(=O)O`, for which the fluorescence inhibition was 3.15% (inactive) and the growth inhibition was found to be 3.53%.
As for `CC(Oc1ccccc1[N+](=O)[O-])C(=O)NN=Cc1ccoc1` (configuration not stated), the fluorescence inhibition is -0.473% (inactive) and the growth inhibition is 0.98%.
For `O=C1/C(=C\c2cccnc2)CN(Cc2ccccc2)C/C1=C\c1cccnc1`, the fluorescence inhibition is 53.7% (active) and the growth inhibition was found to be 35.7%.
Consider `COc1ccc2c(c1)C1C(CO2)C(c2ccccc2)[C@]2(C)C(=O)Nc3cc(F)c(F)cc3C(=O)N12` (some centres not stated), for which the fluorescence inhibition was 12.4% (inactive) and the growth inhibition was 11.9%.
As to `Cc1ccc(C=NNC(=O)CSc2nc3ccccc3n2C)s1`, the fluorescence inhibition was 13.6% (inactive) and the growth inhibition came out at 0.932%.
`O=C(O)CC1c2cc(C(F)(F)F)ccc2S(=O)(=O)N1C1CCCCC1` (configuration not stated): the fluorescence inhibition is 13.2% (inactive) and the growth inhibition is 14.6%.
